# High-throughput results: PubChem, several laboratories
# TRPM1 prom inh – inhibitors of MITF-driven TRPM1 promoter in melanoma cells. inhibition, % at 12.5 µM. SK-MEL-5 TRPM1 promoter luciferase, 24 h. AID 488899. hit rate 0.83% among 330,000;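 active = mean inhibition across replicates of 60% or more, whatever share of single replicates reaches that level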
# CF NFkB block – blocks PAF-induced NF-kB reporter in cystic fibrosis cells. hit rate 0.86% among 360,000. inhibition, % at 5 µM. KKLEB NF-kB-GFP reporter, GFP fluorescence overnight;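 active = at least 50% inhibition at 5 µM, scaled per plate between neutral and stimulator controls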;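 also: PAF is a Pseudomonas aeruginosa culture filtrate used as stimulus; plate controls were PAF-stimulated DMSO wells for no effect and unstimulated DMSO wells for full effect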
# Peg3 prom inh – inhibitors of Peg3 promoter. HeLa PEG-Prom luciferase reporter, luminescence, overnight. inhibition, % at 20 µM. hit rate 1.7% among 360,000;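 active = inhibition of at least 50% at 20 µM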
# EBV LMP1 NFkB – reduces LMP1-driven NF-kappaB luciferase signal | LMP1-induced NF-kappaB luciferase reporter cells, luminescence | hit rate 0.69% among 350,000 | AID 504558 | inhibition, % at 12.5 µM; in the data active = inhibition above about 41%;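 also: 0% = neutral control wells and 100% = reference inhibitor control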
# HIF-2a inh – blocks HIF-2a reporter activity | inhibition, % at 18.8 µM | hit rate 0.72% among 360,000 | 786-0 RCC cells HIF-2a reporter, luciferase luminescence, overnight;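 active = inhibition of the luminescence signal of 40% or more relative to plate controls, in a single-dose primary screen at 18.75 µM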
# KKLEB cytotox – reduces viability of KKLEB cystic fibrosis airway cells; KKLEB CF airway cells viability, ATPlite luminescence, overnight; active compounds read low; cells stimulated with P. aeruginosa culture filtrate; AID 602141; hit rate 0.36% among 360,000; activity change (cytotoxicity), % at 5 µM;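 active = corrected activity change at or below -50% at 5 µM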
# CF NFkB inh conf – confirmation of cystic fibrosis induced NF-kB inhibitors | shares compounds with CF NFkB block | KKLEB CF airway cells, PAF-induced NF-kB-GFP fluorescence, overnight | inhibition, % at 5 µM | hit rate 64% among 1,300 | AID 602472; in the data active = inhibition above about 40%;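 also: stimulus PAF is a Pseudomonas aeruginosa filtrate and not platelet activating factor; plate controls were DMSO wells with stimulus for no effect and unstimulated DMSO wells for full effect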
# An asterisk follows results filed as active; x = no result given. An excerpt weighted towards active compounds, which were near 3% of everything screened.
SMILES,TRPM1 prom inh,CF NFkB block,Peg3 prom inh,EBV LMP1 NFkB,HIF-2a inh,KKLEB cytotox,CF NFkB inh conf
CC[C@@H](C(=O)[C@@H](C)[C@@H](O)[C@H](C)[C@@H]1O[C@@H]([C@@H](CC)C(=O)O)CC[C@@H]1C)[C@H]1O[C@]2(C=C[C@@H](O)[C@]3(CC[C@@](C)([C@H]4CC[C@](O)(CC)[C@H](C)O4)O3)O2)[C@H](C)C[C@@H]1C,78*,69*,101*,-4,-35,4,105*
CCc1nc2c(OCc3cc(Cl)cc(Cl)c3)cccn2c1N(C)C(=O)CC(C)C,x,1,29,x,4,-14,x
O=C1NC(c2cccc3ccccc23)Nc2ccc(Cl)cc21 (configuration not stated),42,52*,-13,-2,2,-26,84*
O=C(CCc1ccccc1)N=C1SC2CS(=O)(=O)CC2N1Cc1ccccc1 (configuration not stated),10,50*,7,8,2,-9,22
O=S1(=O)N[C@@H](Cc2ccccc2)COc2cccc(N3CCC[C@@H]3CO)c21,x,x,x,x,10,x,x
COc1ccc([C@H]2C[C@H](n3cc(-c4ccc(F)cc4)nn3)[C@@H](O)CN2C(=O)C2CCCCC2)cc1,x,-8,21,-3,22,2,x
Clc1ccc(Cn2ncc3c(N4CCN(c5ccccc5)CC4)ncnc32)cc1,x,91*,92*,x,-29,-36,100*
O=C(NCc1ccccc1)C1=C[C@H](c2csc3ccccc23)C[C@H](OCc2ccc(CO)cc2)O1,4,53*,34,0,23,-48,60*
COc1cc([C@@H]2Oc3cc(C4Oc5cc(O)cc(O)c5C(=O)[C@H]4O)ccc3O[C@H]2CO)ccc1O (some centres not stated),13,51*,-12,-6,3,13,9
COc1nc(=O)n(C2C=CC(=O)O2)cc1F (configuration not stated),x,87*,27,-29,-4,-18,23
Clc1cncc(Cl)c1N/N=C/c1ccncc1,11,81*,-12,34,14,-42,78*
Cc1ccccc1NC(=O)c1nc(S(C)(=O)=O)ncc1Cl,28,79*,105*,-22,-39,-1,55*
Fc1cccc(Cc2c(-c3ccco3)nc3ccc(Cl)cn23)c1,x,63*,-23,x,-30,2,-41
CC(C)c1ccc(NC(=O)Nc2nc(C(N)CCc3ccccc3)cs2)cc1 (configuration not stated),x,54*,98*,x,23,-44,12
C=C(C)COc1ccc(-c2[nH]ncc2-c2ccc(OC)cc2)c(O)c1,1,53*,22,13,5,2,72*
Nc1ncnc(NC2CCS(=O)(=O)C2)c1[N+](=O)[O-] (configuration not stated),12,52*,-25,8,11,-6,35
O=C(NCC1CCCO1)C(c1ccncc1)N(Cc1cccs1)C(=O)Cn1nnc(-c2ccc(F)cc2)n1 (configuration not stated),9,12,18,0,8,1,x
O=C(NCC(=O)N1CC(O)CC1C(=O)N1CC(O)CC1C(=O)OCc1ccccc1)OCc1ccccc1 (configuration not stated),19,-7,11,2,9,9,x
COc1ccc(C(=O)N/N=C(\c2ccccc2)c2ccccn2)cc1,55,13,38,22,10,-7,x
CC(NC(=O)c1c(N)[nH]c(C(=O)c2ccccc2)c1-c1ccccc1Br)c1cccc2ccccc12 (configuration not stated),x,x,x,x,-146,x,x
CCc1sc(C(=O)Nc2ncccc2C)cc1C,-11,6,-87,-6,-105,4,x
O=C1NN=C2CCCCCCCCCCC12 (configuration not stated),x,-15,4,-1,9,9,x
O=C1NCCc2c1[nH]c1c(Cl)ccc(Cl)c21,-15,56*,17,23,38,-15,71*
CCCCNC(=O)C(NC(=O)c1cccnc1OC)C(=O)c1ccccc1 (configuration not stated),x,x,x,x,-4,x,x
COc1cc(C(=O)Nc2ccncc2)cc(OC)c1OC,1,14,11,2,5,1,x
SMILES,TRPM1 prom inh,CF NFkB block,Peg3 prom inh,EBV LMP1 NFkB,HIF-2a inh,KKLEB cytotox,CF NFkB inh conf
Cn1c(N2CCN(C(c3ccccc3)c3ccccc3)CC2)nc2c1c(=O)[nH]c(=O)n2C,2,69*,43,-18,12,-17,84*
CC(=O)c1ccc(Sc2nnnn2-c2ccccc2)c([N+](=O)[O-])c1,63*,76*,38,-15,13,-32,28
CCCSc1cc(NCCOC(C)=O)c([N+](=O)[O-])c2nonc12,4,-15,14,11,24,-10,x
Cc1ccc(-c2cc(C(=O)N(C)Cc3cnn(C)c3C)c3cc(Br)ccc3n2)cc1,1,67*,-17,-7,-43,-7,58*
COc1ccccc1-c1cc(C(F)(F)F)nc(N2CCCCC2)n1,2,6,3,-8,5,-5,x
Cc1cc(NC(=O)CCN2C(=O)/C(=C/c3ccccc3Cl)SC2=S)no1,10,14,9,0,0,-15,x
COC(=O)c1cc(NC(=O)Nc2cccc(Cl)c2)ccc1Cl,-30,50*,-71,1,-294,-30,35
COc1ccc([C@]2(C(C)C)ON(c3ccccc3C(F)(F)F)C2=O)cc1,23,58*,66*,13,21,-8,52*
Cc1c(NC(=O)c2cccc(NC(=O)C(C)Oc3ccccc3)c2)c(=O)n(-c2ccccc2)n1C (configuration not stated),x,4,10,-3,16,18,x
